# An excerpt weighted towards active compounds, which were near 12% of everything screened.
# G9a inh: G9a (human) methyltransferase inhibition; Q96KQ7; G9a H3K9 monomethylation, AlphaScreen, 2 h; Potency, µM (highest dose often 102 µM), without a hit: top-dose activity, negative = inhibition, hits mostly inhibitors; 8.8% of 350,000 active; also: potency is read from the fitted curve at half-maximal effect; % is scaled to controls: 0 for no effect and ±100 for the full control effect; nearly all actives have a fitted effect of over 75% in size
#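 Quantitative HTS format: methyltransferase activity on a biotin-tagged H3K9 peptide is measured by AlphaScreen, using a rabbit anti-monomethyl-H3K9 antibody with streptavidin donor and anti-IgG acceptor beads. Final levels are 20 nM enzyme, 500 nM peptide, 20 uM SAM; 2 h RT.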
# JMJD2A Tudor: blocks the human JMJD2A Tudor domain; 4.4% of 390,000 active; AlphaScreen JMJD2A-Tudor / H3K4me3 peptide binding; O75164; Potency, µM (doses to about 114 µM), without a hit: at the highest dose activity change, negative = inhibition, actives largely listed as inhibitors; also: potency is read from the fitted curve at half-maximal effect; % is scaled to controls: 0 for no effect and ±100 for the full control effect; nearly all actives have a fitted effect of over 50% in size
# HP1b binding inh: blocks HP1-beta chromodomain binding to methylated histone tails; P83916; AlphaScreen HP1-beta / biotin-H3K9me3 peptide binding; Potency, µM (doses to about 114 µM), for the others: top-dose activity change, negative = inhibition, usual class: inhibitors; 0.56% of 390,000 active; AID 540317; also: potency is read from the fitted curve at half-maximal effect; nearly all actives have a fitted effect of over 70% in size
# Target sequence (P83916 whole entry, looked up): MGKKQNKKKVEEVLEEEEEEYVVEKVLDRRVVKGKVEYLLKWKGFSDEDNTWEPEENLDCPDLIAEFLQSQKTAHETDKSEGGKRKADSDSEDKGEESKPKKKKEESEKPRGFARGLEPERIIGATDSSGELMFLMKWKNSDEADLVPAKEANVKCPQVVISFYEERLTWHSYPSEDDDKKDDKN
#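 HP1-beta protein (50 nM final) preincubated 30 min at room temperature with biotinylated H3(1-18)K9me3 peptide (50 nM) in PBS pH 7.4, 0.01% Tween-20, then compound added for 30 min. AlphaScreen streptavidin donor/nickel chelate acceptor beads (10 ug/mL final), 30 min dark, luminescence read.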
# PI5P4Ka inh: PI5P4K alpha (human) kinase inhibition; P48426; 1.2% of 330,000 active; PI5P4Kalpha enzyme, ADP-Glo luminescence, 60 min; hits give low values; max response, %; active = max response of -50% or lower; inconclusive = between -30% and -50%; inactive = -30% or higher; also: value at the top dose of about 77 µM; % is scaled to controls: 0 for no effect and ±100 for the full control effect
# Target sequence (P48426 whole entry, looked up): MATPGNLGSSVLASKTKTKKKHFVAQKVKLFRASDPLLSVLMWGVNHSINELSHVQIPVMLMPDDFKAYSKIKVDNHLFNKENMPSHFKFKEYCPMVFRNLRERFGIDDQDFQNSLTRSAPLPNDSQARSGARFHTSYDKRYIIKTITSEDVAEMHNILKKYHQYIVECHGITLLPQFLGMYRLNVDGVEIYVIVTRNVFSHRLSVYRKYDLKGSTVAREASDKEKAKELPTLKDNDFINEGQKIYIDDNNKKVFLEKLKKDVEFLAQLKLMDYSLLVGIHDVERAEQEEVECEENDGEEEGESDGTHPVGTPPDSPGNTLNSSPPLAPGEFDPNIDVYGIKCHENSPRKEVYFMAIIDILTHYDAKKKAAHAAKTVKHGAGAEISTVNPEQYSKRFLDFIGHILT
#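 Human PI5P4Kalpha with substrate in 0.038 M HEPES pH 7.4, 0.28 mM EGTA, 0.1% CHAPS, 5% DMSO; reaction started with 5 microM ATP (final), 60 min at room temperature. ADP formed read by ADP-Glo luminescence.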
# BAZ2B block: BAZ2B (human) inhibition. Q9UIF8. AlphaScreen BAZ2B-H3K14Ac peptide displacement. Potency, µM (top dose mostly 114 µM), inactives show at the highest dose activity change, negative = inhibition, most hits filed as inhibitors. 4.4% of 360,000 active. AID 504333; also: potency is read from the fitted curve at half-maximal effect; % is scaled to controls: 0 for no effect and ±100 for the full control effect; nearly all actives have a fitted effect of over 60% in size
#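 AlphaScreen luminescence quantifies BAZ2B engagement of H3K14Ac peptide; the protein and biotinylated peptide are both at 50 nM final, buffer PBS pH 7.4 with 0.01% Tween-20, all steps at room temperature.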
# PLK1 PBD inh: inhibitors of human PLK1 polo-box domain binding | P53350 | 2.8% of 360,000 active | Plk1 PBD binding of FITC phosphopeptide, fluorescence polarization | Potency, µM, inactives show max response, negative = inhibition, usual class: inhibitors | AID 720504; also: potency is read from the fitted curve at half-maximal effect; series mostly up to about 57 µM; % is scaled to controls: 0 for no effect and ±100 for the full control effect; nearly all actives have a fitted effect of over 65% in size
# * marks the source's active call; other numbers are inactive results; ? = inconclusive; / = not tested or not shown; [ ] = remark or other dose. Unless noted, calls follow the shape of the dose curve; as a rule, active = well fitted curve in the direction sought with a large enough effect; inconclusive = small, poorly fitted or top-dose-only effect, or another doubt; inactive = no such curve, though single readings can be large; an effect the other way counts as inactive or inconclusive.
SMILES,G9a inh,JMJD2A Tudor,HP1b binding inh,PI5P4Ka inh,BAZ2B block,PLK1 PBD inh
COc1ccc(C(=O)NCC(c2ccc(N(C)C)cc2)N2CCc3ccccc32)cc1 (stereo unspecified),10µM*,7.1µM*,10µM*,/,8.9µM*,/
CCNC(=O)C1(C)CCN(C(=O)c2ccc(OC(F)F)cc2)C1 (stereo unspecified),/,/,/,3,/,-9%
CN1CCN(C(CNC(=O)C(=O)Nc2ccc3c(c2)OCO3)c2ccc(F)cc2)CC1 (stereo unspecified),50µM*,-24%,-18%,2,7%,6%
O=C(COC(=O)c1ccc(S(=O)(=O)NCc2ccco2)cc1)Nc1ccccc1,?,-6%,15%,-7,10%,-7%
O=C(O)c1cc(N(Cc2ccccc2O)Cc2ccccc2O)ccc1O,/,50µM*,-28%,/,/,/
COc1ccc(C(=O)Nc2ccc(N3CCOCC3)cc2)cc1S(=O)(=O)N1CCOCC1,56µM*,-7%,29%,5,-3%,0%
CCOc1ccccc1OCc1nn2c(COc3ccccc3)nnc2s1,?,?,?,/,-21%,4.7µM*
COc1ccc(C2=NS(=O)(=O)N(C)C(C(=O)Nc3ccc(C)cc3)=C2)cc1,?,-20%,-3%,10,?,2%
O=C1NC2(CCCCCC2)C(=O)N1Cc1cccc([N+](=O)[O-])c1,-10%,?,1%,-23,-13%,27µM*
CCS(=O)(=O)Nc1cccc(-c2cn3c(n2)SCC3)c1,-16%,-6%,12%[57 µM],-1,-37%,?
CS(=O)(=O)N1CCC2(CC1)CN(C(=O)Nc1cccc(F)c1)C2,-1%[12.7 µM],/,/,/,/,/
CCOC(=O)C1CCCN(S(=O)(=O)CCNC(=O)c2cccc(OC)c2)C1 (stereo unspecified),11µM*,-32%,34%,9,-7%,-3%
Cc1ccc(Cl)cc1NC(=O)Cn1cc(C(F)(F)F)cc(Cl)c1=O,20%[59 µM],-19%,22%,4,-30%,-4%
CSc1nnc(-c2cc(-c3ccc(C)cc3)nc3ccccc23)o1,7.9µM*,16%,37%,17,5%,0%
CCCNC(=O)C1(C)CCCN(C(=O)c2ccc3snnc3c2)C1 (stereo unspecified),/,/,/,-1,/,1%
CC(C)(C)OC(=O)NS(=O)(=O)NCc1ccco1,/,-19%,21%,/,/,/
COc1cc(NC(=O)CCCc2c[nH]c3ccccc23)cc(OC)c1,-18%[59 µM],?,-14%,3,?,-20%
O=CC(O)C(O)C(O)C(O)CO (stereo unspecified),4%[59 µM],/,/,/,/,/
Cc1c(C(=O)NCCN2CCOCC2)oc2ccccc12,18%[59 µM],-2%,22%,-9,-1%,-1%
O=C1C2C3C=CC(CNS(=O)(=O)c4ccccc4[N+](=O)[O-])(O3)C2C(=O)N1c1ccccc1 (stereo unspecified),4.5µM*,?,?,-14,-18%,67µM*
O=C(NCc1n[nH]c(=S)n1-c1cccc(C(F)(F)F)c1)c1ccc(S(=O)(=O)N2CCCCC2)cc1,8.9µM*,-11%,29%,1,-14%,-6%
O=C(Nc1ccc(F)cc1)c1ccc2ncsc2c1,35µM*,-2%,45%,-7,-2%,-12%
CCCCC(Sc1ccc2nnc(-c3ccccn3)n2n1)C(=O)O (stereo unspecified),/,?,-5%[57 µM],/,/,/
Cc1cc(=O)[nH]c(/N=C(\N)Nc2ccc3c(c2)OCCO3)n1,22µM*,-8%,-18%,4,-24%,-2%
CCOc1ccc(NC(=O)CC2C(=O)N(c3cccc(OC)c3)C(=O)N2CCOC)cc1 (stereo unspecified),-17%,-24%,3%,7,-7%,30µM*
SMILES,G9a inh,JMJD2A Tudor,HP1b binding inh,PI5P4Ka inh,BAZ2B block,PLK1 PBD inh
O=C(c1ccc(Br)cc1)N1CCN(c2ncccn2)CC1,/,-9%,24%,2,/,-2%
Cc1noc(-c2ccc(-c3noc(-c4cccc(F)c4)n3)cc2)n1,8%[59 µM],-9%,27%[57 µM],/,5%,/
CC(C)Oc1ccc(/C(O)=C2/C(=O)C(=O)N(CCCn3ccnc3)C2c2cccnc2)cc1 (stereo unspecified),40µM*,-8%,18%,-1,13%,0%
O=C(Nc1c(Cl)cccc1Cl)c1cccc2c1C(=O)N(C1CCCCC1)C2,0%[59 µM],-9%,28%,/,/,/
O=[N+]([O-])c1cc(C(F)(F)F)ccc1NCCc1c[nH]c2ccc(O)cc12,?,22µM*,?,/,40µM*,-8%
Cc1ccc(/C=N/n2c(COc3ccccc3)n[nH]c2=S)o1,13µM*,56µM*,-3%,-3,-33%,?
CN(C)c1ncnc2c1ncn2C1OC(CO)C(O)C1O (stereo unspecified),-2%[59 µM],-12%,13%,1,12%,-4%
CCOCCCN1C(=O)C(O)=C(C(C)=O)C1c1cccs1 (stereo unspecified),/,89µM*,12%,-2,/,-13%
O=C(CSc1nc2ncccc2o1)Nc1cccc(C(F)(F)F)c1,-5%[59 µM],-4%,17%,/,-3%,/
C=C(C)CC1Nc2ccccc2NC1CC(=C)C (stereo unspecified),?,79µM*,-39%,2,50µM*,-11%
COC(=O)N1CCC2(CCCN(C(=O)Nc3cccc(C#N)c3)C2)CC1,-33%[12.7 µM],/,/,/,/,/
CCOc1ccc(C(=O)Nc2cccc(C)n2)cc1,50µM*,-23%[11.4 µM],30%,-1,-9%,?
CCCCN(C(=O)c1cccc(N2C(=O)c3ccccc3C2=O)c1)c1c(N)n(CC(C)C)c(=O)[nH]c1=O,-11%[12.7 µM],-6%,49%,3,-5%,2%
CC1Cc2cc(/C(O)=C3/C(=O)C(=O)N(CCCn4ccnc4)C3c3ccc(F)cc3)ccc2O1 (stereo unspecified),45µM*,-24%,40%,-7,-24%[57.1 µM],-19%
CC(C)(C)C(=O)N1CCN(CCN2C(=O)c3cccc4cccc(c34)C2=O)CC1,/,-1%,11%,1,-7%,-4%
CCN1CCN(C(c2ccc(SC)cc2)c2c(O)cc(C)n(Cc3ccco3)c2=O)CC1 (stereo unspecified),?,79µM*,-13%[57 µM],/,-13%,/
COc1ccc(N2CCN(C(c3ccccc3F)c3sc4nc(-c5ccco5)nn4c3O)CC2)cc1 (stereo unspecified),?,?,?,/,40µM*,/
Cc1ccc(C)c(-c2[nH]c3c(c2-c2c(-n4cccc4)n(C)c(=O)[nH]c2=O)c(=O)[nH]c(=O)n3C)c1,-7%[59 µM],-7%,27%,/,-10%,/
COc1ccc(NC(=O)/C(C#N)=C\c2ccc(N3CCOCC3)o2)cc1,?,-18%,0%,1,-35%,118%

# High-throughput results as filed in PubChem.
